Shown are actives, neighbours in structure and some others; about 3.7% of the full set was active somewhere.
S2 tox – cell viability loss in ATXN counter-screen | S2 cells (HEK-293 line with an ATXN2-luciferase reporter) viability, CellTiter-Fluor protease fluorescence, 24 h | Potency, µM (series often up to 56.7 µM), hits mostly cytotoxic | actives 0.49% (n = 400,000); further: nearly all actives have a fitted effect of over 40% in size
ATXN2 expr inh – reduces ATXN2 reporter expression in HEK-293 cells; HEK-293 ATXN2-luciferase reporter, luminescence, 24 h; Potency, µM (series often up to 57 µM), inactives show at the top dose activity change, negative = inhibition, usual class: inhibitors; actives 0.72% (n = 360,000); AID 1745845; further: on the % scale 0 is the no-effect control and ±100 the full control effect; nearly all actives have a fitted effect of over 55% in size
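ATXN2-luciferase reporter cells (luciferase flanked by upstream and downstream ATXN2 gene portions) were treated 24 h at 37 °C with compounds at up to 57 uM. SteadyGlo luminescence gave expression; GF-AFC fluorescence gave viability.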
TGFb SMAD3 inh – TGF-b pathway inhibition. HepG2 CAGA-GFP TGF-b/SMAD3 reporter, GFP fluorescence, 18 h; TGF-beta stimulated, 500 pg/mL final. Potency, µM (titrated, usually from 46.1 µM), without a hit: at the top dose activity, negative = inhibition, most hits filed as inhibitors. actives 1.2% (n = 410,000). AID 588855; further: on the % scale 0 is the no-effect control and ±100 the full control effect; nearly all actives have a fitted effect of over 65% in size
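Using HEPG2 CAGA-GFP reporter cells at 1000 cells/well, we pinned test compounds, stimulated with recombinant TGF-beta (500 pg/mL final) and measured total well GFP after 18 h.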
HepG2 tox – HepG2 cytotoxicity, counter-screen for TGF-b inhibitors; HepG2 CAGA-GFP viability, ATP luminescence, 18 h; Potency, µM (highest dose often 46.1 µM), inactives show top-dose activity change, negative = cytotoxicity, usual class: cytotoxic; actives 0.76% (n = 410,000); AID 588856
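HepG2 CAGA-GFP cells (1000/well, DMEM with 1% FBS) received compound, then TGF-beta at 500 pg/mL final, and were incubated 18 hours at 37 degrees C. Viability was read by CellTiter-Glo luminescence. Media-only wells were set as complete cell-killing and DMSO as no toxicity.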
GLP1R inv ag – inverse agonists of human GLP-1 receptor | Potency, µM (top dose mostly 38.3 µM), inactives show top-dose activity change, negative = inhibition, usual class: inhibitors | actives 1.6% (n = 410,000) | AID 624417 | HEK293 GLP-1R CRE-luciferase, luminescence, 24 h; GLP-1R form is constitutively active; further: on the % scale 0 is the no-effect control and ±100 the full control effect; nearly all actives have a fitted effect of over 55% in size
Target sequence (P43220 whole entry, looked up): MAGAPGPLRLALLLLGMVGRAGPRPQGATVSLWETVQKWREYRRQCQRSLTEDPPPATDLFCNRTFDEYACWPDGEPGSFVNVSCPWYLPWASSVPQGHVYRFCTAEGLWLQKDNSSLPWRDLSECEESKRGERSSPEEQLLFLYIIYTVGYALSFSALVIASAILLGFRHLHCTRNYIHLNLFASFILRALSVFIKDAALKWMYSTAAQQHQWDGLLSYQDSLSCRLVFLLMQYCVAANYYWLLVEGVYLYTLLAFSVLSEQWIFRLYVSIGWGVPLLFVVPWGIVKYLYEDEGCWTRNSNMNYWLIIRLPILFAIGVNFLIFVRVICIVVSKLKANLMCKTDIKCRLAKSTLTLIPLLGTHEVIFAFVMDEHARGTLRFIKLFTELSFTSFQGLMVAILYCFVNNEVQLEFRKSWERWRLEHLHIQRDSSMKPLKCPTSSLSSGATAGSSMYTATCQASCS
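Readout was luciferase luminescence, measured 12 min after detection reagent at room temperature. Beforehand, GLP-1R reporter HEK293 cells had sat 12 h, then received compounds for 24 hr at 37 deg C.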
GLP-1R agonist – activates the human GLP-1 receptor. P43220. HEK293 GLP-1R CRE-luciferase, luminescence, 4-6 h; cells express a hypersensitive GLP-1R form. Potency, µM (titrated, usually from 45.6 µM), inactives show at the top dose activation, hits mostly activators. actives 0.007% (n = 380,000); further: % of control where 0% means no effect
Starred values were filed as active, the others as inactive; i = inactive; ? = inconclusive; nt = no result shown; ! = not active in a repeat. The call rests on the fitted dose curve; in most records, active means well fitted curve in the direction sought with a large enough effect; inconclusive means small, poorly fitted or top-dose-only effect, or another doubt; inactive means no such curve, though single readings can be large; an effect the other way counts as inactive or inconclusive. Potency means the concentration at half of the fitted maximal effect.

SMILES	S2 tox	ATXN2 expr inh	TGFb SMAD3 inh	HepG2 tox	GLP1R inv ag	GLP-1R agonist
COc1ccc(S(=O)(=O)N(CC(=O)N2CCC(C)CC2)c2ccc(C)cc2)cc1	i	-11%	0%	-36%	-11%	0%
Cn1c(Sc2ccc(Br)cc2)c(C=O)c2ccccc21	i	0%	-22%	-4%	4.5µM*	-23%
CCOC(=O)c1ccc(N2C(=O)c3n[nH]c(-c4ccco4)c3C2c2ccc([N+](=O)[O-])cc2)cc1 (stereo not drawn)	?	?	?	-30%	7.1µM*	-10%
CCOC(=O)c1sc(NC(=O)c2sccc2C)cc1C	i	90%	2%	14µM*	?	8%
Nc1nc(Nc2ccc(Cl)cc2)nc2ccccc12	i	45%	18µM*	-48%	?	0%
CCc1ccccc1N(CC)C(=O)C1CCN(c2ncnc3c2nc2n3CCCCC2)CC1	?	nt	?	-61%	8.9µM*	-2%
CCCCCOc1c(Cl)cc(C(=O)N(Cc2ccc(C)o2)C2CCS(=O)(=O)C2)cc1Cl (stereo not drawn)	?	?	18µM*	-55%	?	nt
COc1ccc([N+](=O)[O-])cc1N(CC(=O)NCCSc1ccc(C)cc1)S(C)(=O)=O	i	-17%	-2%	-2%	9%	12%
COc1ccc2[nH]c(CCc3nc4c(OC)c(OC)ccc4[nH]3)nc2c1OC	nt	nt	8%	3%	nt	nt
O=S(=O)(NCC(c1ccco1)N1CCN(c2ccc(F)cc2)CC1)c1ccc2c(c1)OCCO2 (stereo not drawn)	?	-38%	-8%	-47%	10µM*	-2%
CCOC(=O)c1ccc(N2C(=O)c3[nH]nc(-c4ccccc4)c3C2c2cccs2)cc1 (stereo not drawn)	nt	nt	7.1µM*	-46%	?	nt
CC1CCN(C(=S)c2cn(Cc3ccccc3F)c3ccccc23)CC1	i	-8%	-2%	-2%	10µM*	-1%
Cc1c(C(=O)c2ccc(F)cc2)c2ccccn2c1CCc1ccccn1	i	?	-24%	-12%	10µM*	4%
O=C(Nc1cccc(C(=O)O)c1)Nc1ccc2c(c1)OCO2	i	5µM*	-4%	-29%	?	-5%
Cc1ccc2oc(-c3ccc(C)c(NC(=O)COc4ccccc4C)c3)nc2c1	nt	nt	8%	4%	nt	nt
Cc1ncc2c(c1CNC(=O)/C=C/c1cccs1)CCN(C(=O)c1cc(C(C)C)on1)C2	i	nt	nt	nt	nt	nt
Nc1nc2c(ncn2COC(CO)CO)c(=O)[nH]1	i	24µM*!	-2%	2%	11%	5%
CN(CCC#N)c1ccc(/C=C/c2ccnc3ccccc23)cc1	nt	nt	?	-37%	nt	nt
Nc1ccccc1SCc1csc(-c2ccc(Cl)cc2)n1	i	nt	-30%	-8%	10µM*	21%
Cn1c(=O)[nH]c(=O)c2c1nc([N+](=O)[O-])n2Cc1ccccc1	6µM*	?	5µM*	5µM*	?	-5%
Cc1ccc(-c2nc(N=Nc3ccc(O)cc3)n[nH]2)cc1	?	0%	?	-40%	-3%	-17%
CCOc1ccc(NC(=O)Cc2coc3ccc(C)cc23)cc1	i	-3%	-4%	-51%	?	nt
C[C@]12CC[C@H](O)C[C@@H]1CC[C@@H]1[C@@H]2CC[C@@]2(C)[C@H]1CCC(=O)[C@]21CCCO1	i	-2%	1%	-14%	16%	5%
Cc1ccc(N2C(=O)CS(=O)(=O)C23C(=O)N(Cc2ccccc2C)c2ccccc23)cc1Cl (stereo not drawn)	i	2%	4%	-22%	-6%	2%
COc1cccc(NS(=O)(=O)c2ccc3c(c2)[C@H]2C=CC[C@H]2[C@@H](c2ccccc2Cl)N3)c1	i	0%	11µM*	-50%	?	nt
SMILES	S2 tox	ATXN2 expr inh	TGFb SMAD3 inh	HepG2 tox	GLP1R inv ag	GLP-1R agonist
CCn1c(SCC(=O)N2c3ccccc3Sc3ccccc32)nc2c1c(=O)n(C)c(=O)n2C	i	-2%	7%	-17%	0%	1%
Cc1ccc(S(=O)(=O)N2CCN(c3nc(-c4ccc(F)cc4)nc4cc(Cl)ccc34)CC2)cc1	nt	nt	-30%	-16%	nt	nt
Clc1ccc(SCCCCN2CCNCC2)cc1	i	-9%	-19%	-41%	1.8µM*	0%
O=C(/C=C/c1ccc([N+](=O)[O-])cc1)c1ccccc(=O)c1O	nt	?	3.2µM*	-31%	-6%	1%
CCN(Cc1cccc(S(=O)(=O)O)c1)c1ccc(C(=C2C=CC(=[N+](CC)Cc3cccc(S(=O)(=O)O)c3)C=C2)c2ccccc2S(=O)(=O)[O-])cc1	nt	nt	-3%	-19%	nt	nt
COc1ccc(CN2CCCC(n3cc(C(=O)N4CCCCC4)nn3)C2)c(OC)c1 (stereo not drawn)	i	nt	nt	nt	nt	nt
C=C[C@H]1C(C(=O)OCC)=CC[C@@H](c2ccccc2)N1S(=O)(=O)c1ccc(C)cc1	i	-8%	-29%	-34%	?	2%
CCCCNc1ccc(/C=C2\C=Cc3ccccc32)cc1	nt	nt	-28%	-28%	nt	nt
COc1ccc(O)c(/C=N/NC(=O)c2ccc(OCc3cccc(Br)c3)cc2)c1	?	3.2µM*	-5%	-38%	0%	-5%
CN(CCO)C(=O)c1cn(C2CCN(Cc3cccc(C(F)(F)F)c3)CC2)nn1	i	nt	nt	nt	nt	nt
O=c1[nH]c(N/N=C\c2ccc3c(c2)OCO3)nc2ccccc12	i	12%	0%	-21%	?	15%
CC(C)(C)n1ncc2c(=O)n(CC(=O)NCc3ccccc3)cnc21	i	?	15%	-7%	4.5µM*	-14%
NC(=Nc1nc(-c2ccccn2)cc2ccccc12)c1ccccn1	?	0.32µM*	-62%	-60%	-1%	0%
CCOC(=O)C1=CC[C@@H](c2ccccc2)N(S(=O)(=O)c2ccc(C)cc2)[C@H]1C	i	-3%	?	22µM*	?	12%
